Test results published in PubChem BioAssay AID651704 (Broad Institute, 2012).
Several values for one entry are separate records, joined by “and”; a condition that tells them apart may be missing. Equal values may be shown once. In all, about 350,000 compounds went through this assay and about 1,600 (0.46%) were called active.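 How the source made its calls: active means every replicate reaching a set inhibition limit, whatever the replicate mean (cut at about 25% in these data); inconclusive means mean inhibition reaches that limit but some replicates miss it; inactive means the rest.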 The list comes from a sample in which actives are over-represented; it also holds similar structures and randomly drawn compounds.

molecular target: Protein AF-9 (Homo sapiens) (UniProt P42568); assay: MLL-AF4/AF9 protein interaction blockers – biochemical, AlphaScreen, biotin-AF4 peptide, FLAG-AF9, single point, primary screen (AID 651704); conditions: biotin-AF4 peptide binding to FLAG-AF9, at 10 µM, active compounds read high;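 further: 0% = plate neutral control median and 100% = total signal loss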
Sequence (P42568 whole entry, looked up): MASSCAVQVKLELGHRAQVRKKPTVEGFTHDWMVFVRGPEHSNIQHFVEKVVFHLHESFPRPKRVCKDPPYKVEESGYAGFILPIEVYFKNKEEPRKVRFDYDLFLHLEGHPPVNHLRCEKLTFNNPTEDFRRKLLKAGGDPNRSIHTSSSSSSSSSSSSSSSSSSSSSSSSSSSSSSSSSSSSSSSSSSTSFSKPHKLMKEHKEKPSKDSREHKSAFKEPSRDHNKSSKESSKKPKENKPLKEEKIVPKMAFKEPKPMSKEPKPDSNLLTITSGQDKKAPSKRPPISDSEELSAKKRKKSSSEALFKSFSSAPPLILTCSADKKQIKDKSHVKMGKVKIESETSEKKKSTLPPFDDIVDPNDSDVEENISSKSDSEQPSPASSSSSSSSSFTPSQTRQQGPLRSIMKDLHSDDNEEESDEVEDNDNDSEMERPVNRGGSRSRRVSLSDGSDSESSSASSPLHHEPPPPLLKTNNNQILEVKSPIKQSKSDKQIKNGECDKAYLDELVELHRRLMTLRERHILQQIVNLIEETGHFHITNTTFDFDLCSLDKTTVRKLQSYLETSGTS

inhibition, inactive:
CN(C)C(=O)C[C@H]1C=C[C@@H](NC(=O)c2ccc(F)cc2)[C@@H](CO)O1 -2.41%, CO[C@@H]1CN(C)C(=O)c2ccc(NC(=O)C3CCCC3)cc2OC[C@H](C)NC[C@@H]1C -0.502%, C#CCOCCOCCOCCNc1nc(N2CCN(C(=O)[C@H](CO)n3cc([C@@H](N)C(C)C)nn3)CC2)nc(N2CCN(C(=O)[C@H](CCC(=O)O)n3cc([C@@H](N)[C@H](C)CC)nn3)CC2)n1 0.229%, COC(=O)[C@H]1[C@H]2C[C@H]3c4[nH]c5ccccc5c4CCN3C[C@@H]2CC[C@@H]1O 10.9% and 1.82%, Cc1noc(C)c1NC(=O)N(C)C[C@@H]1OCCCC[C@@H](C)Oc2ccc(NC(=O)C3CCCCC3)cc2C(=O)N([C@@H](C)CO)C[C@H]1C -0.114%, COc1ccccc1NC(=O)Nc1ccc2c(c1)OC[C@H](C)NC[C@H](C)[C@@H](OC)CN(C)C2=O 1.19%, Cc1ccc(S(=O)(=O)N2CCCCC2)cc1NC(=O)c1cccnc1 2.47%, C[C@@H]1CN([C@H](C)CO)C(=O)c2cc(-c3ccc(F)cc3)cnc2O[C@@H]1CN(C)Cc1ccc(C(=O)O)cc1 -1.88%, Cc1ccc(Nc2nc(Cl)c(C=O)s2)cc1 -4.45%, COc1cccc(CNC(=O)CN2C(=O)NC(Cc3ccccc3)(c3ccccc3)C2=O)c1 (centres undefined) -3.3%, Cc1cc2oc(=O)cc(CN3CCN(Cc4ccccc4)CC3)c2cc1C 2.48%, C/C=C/c1ccccc1[C@@H]1[C@@H](C#N)N(C(=O)Cc2ccccn2)[C@H]1CO 0.68%, CC(=O)Nc1cc(-c2ccc(N3CCN(C)CC3)cc2)cn2c(-c3cccc(C(=O)N(C)C)c3)cnc12 9.58%, O=C(CC1CC1)Nc1ccc2c(c1)[C@@H]1C[C@@H](CC(=O)NC3CCCCC3)O[C@H](CO)[C@@H]1O2 0.025%, COCC#Cc1ccc2c(c1)O[C@@H](CN(C)Cc1ccccn1)[C@@H](C)CN([C@@H](C)CO)S2(=O)=O -4.38%, COc1ccc(S(=O)(=O)NC[C@@H]2CC[C@@H]3[C@@H](CN3Cc3cc(F)ccc3F)O2)cc1 17.9%, CCC(=O)Nc1ccc2c(c1)C(=O)N(C)[C@@H]1CC[C@@H](CC(=O)NCCN3CCCCC3)O[C@@H]1CO2 0.544%, Cc1ccc(S(=O)(=O)NCC[C@H]2CC[C@H](NC(=O)c3ccccn3)[C@H](CO)O2)cc1 1.07%, CCCC#Cc1ccc([C@H]2[C@@H](CO)N3C(=O)CN(C(=O)c4ccncc4)C[C@H]23)cc1 -2.78%, C[C@@H]1CN([C@@H](C)CO)C(=O)c2c(c3ccccc3n2C)-c2ccccc2CO[C@@H]1CN(C)Cc1cccc(C(=O)O)c1 -2.44%, C[C@@H]1CCCCO[C@H](CN(C)C(=O)Nc2ccc(C(F)(F)F)cc2)[C@@H](C)CN([C@@H](C)CO)C(=O)c2cc(NS(=O)(=O)c3cccs3)ccc2O1 2.48%, COc1cccc(NC(=O)N[C@@H]2CC[C@H](CC(=O)NCc3ccccn3)O[C@H]2CO)c1 -1.32%, CN(C)C(=O)c1ccc(-c2ccccc2[C@@H]2[C@@H](C#N)N(C(=O)C3CCCC3)[C@H]2CO)cc1 -1.75%, Cc1ccc(CN2CCN(c3ncccn3)CC2)c(C)c1 -1.37%, C/C=C/c1ccc([C@@H]2[C@H](CO)N(CC3CCCC3)C23CN(C(=O)CC2CC2)C3)cc1 5.28%, C[C@H](CO)N1C[C@H](C)[C@H](CN(C)Cc2ccc3c(c2)OCO3)OCCCC[C@H](C)Oc2ccc(NC(=O)c3ccccc3)cc2C1=O 4.39%, Cc1ccccc1S(=O)(=O)N1CC(=O)N2[C@H](CO)[C@@H](c3ccc(C#Cc4ccccc4)cc3)[C@H]2C1 -0.846%, COc1ccc([N+](=O)[O-])cc1N(CC(=O)Nc1ccccc1C(=O)N1CCOCC1)S(C)(=O)=O 1.49%, O=C(NCc1ccccc1)C1CCCN(c2nc3ccsc3c(=O)s2)C1 (centres undefined) -3.41%, CC(C)NC(=O)Nc1ccc2c(c1)C(=O)N([C@@H](C)CO)C[C@H](C)[C@H](CN(C)C(=O)NC1CCCCC1)OCCCC[C@@H](C)O2 -3.2%, Cc1ccc2c(c1)C1CN(C)CCC1N2S(=O)(=O)c1cccc(F)c1 (centres undefined) 4.04%, O=S(=O)(c1ccccc1)N1[C@H](CO)[C@@H]2c3ccccc3NC[C@@H]21 -1.25%, CCCC#Cc1ccc([C@H]2[C@@H](CO)N3C(=O)CN(C(=O)c4ccncc4)C[C@@H]23)cc1 -4.03%, COc1ccc2c3c(n(C)c2c1)[C@@H](CO)N(C(C)=O)CC31CCN(Cc2nccs2)CC1 3.54%, CN(C)C(=O)c1cccc(-c2ccc([C@H]3[C@H](CO)N4C(=O)CN(C(=O)C5CCCCC5)C[C@@H]34)cc2)c1 -3%, COc1ccc(C#Cc2ccc([C@@H]3[C@@H](CO)N4C(=O)CN(C(=O)c5ccc(F)cc5)C[C@@H]34)cc2)cc1 -3.35%, C[C@@H]1CCCCO[C@@H](CN(C)Cc2ccncc2)[C@H](C)CN([C@H](C)CO)C(=O)c2cc(N(C)C)ccc2O1 1.48%, COc1ccc2c3c([nH]c2c1)[C@@H](CO)N(Cc1cccc(F)c1)CC31CN(CC2CC2)C1 23.8%, O=C(c1ccccn1)N1CC2(C1)[C@H](c1ccccc1)[C@H](CO)N2C(=O)C1CCCC1 -1.83%, CN(C)CC(=O)N1[C@H](C#N)[C@H](c2ccccc2-c2cccc(C(=O)N(C)C)c2)[C@@H]1CO -2.16%, C[C@@H]1CCCCO[C@H](CN(C)C(=O)C2CCCCC2)[C@@H](C)CN([C@@H](C)CO)C(=O)c2cc(NC(=O)Nc3ccccc3)ccc2O1 5.54%, CN1C(=O)c2cc(NC(=O)c3ccno3)ccc2OC[C@H]2O[C@@H](CC(=O)NCC(F)(F)F)CC[C@@H]21 -0.947%, COc1ccccc1NC(=O)Nc1nnc(Cc2ccc(F)cc2)s1 3.41%, Cn1cnc(CCNC(=O)C[C@H]2CC[C@H]3[C@@H](COC[C@@H](O)CN3C(=O)Nc3ccc(C(F)(F)F)cc3)O2)c1 4.5%, COc1cccc(-c2ccc([C@@H]3[C@H]4CN(C(=O)c5cccnc5)CC(=O)N4[C@H]3CO)cc2)c1 0.197%, COCC#Cc1ccc([C@@H]2[C@H]3CN(C(=O)C4CCOCC4)CC(=O)N3[C@H]2CO)cc1 -0.325%, C/C=C/c1ccc([C@@H]2[C@@H](CO)N(C(=O)CN(C)C)C23CN(C(=O)C2CCCC2)C3)cc1 4.6%, O=C(c1ccccn1)N1CC2(C1)[C@@H](c1ccccc1)[C@@H](CO)N2C(=O)C1CCC1 0.755%, Cc1ccc(S(=O)(=O)N2C[C@@H](O)COC[C@@H]3O[C@H](CC(=O)NCCCN(C)C)CC[C@H]32)cc1 -2.12%, C[C@H](CO)N1C[C@H](C)[C@H](CN(C)Cc2ccc(C(F)(F)F)cc2)Oc2ccc(N(C)C)cc2CC1=O 15.8%, CCN(CC)c1ccc(/C=N/NC(=O)c2cnccn2)c(O)c1 -1.45%, C[C@@H]1CN([C@@H](C)CO)C(=O)c2cc(-c3cccnc3)cnc2O[C@@H]1CN(C)C(=O)C1CC1 -2.51%, O=[N+]([O-])c1ccccc1NCc1ccccc1Cl -5.33%, Oc1c(CN2CCCC2)cc(COCc2ccccc2)c2cccnc12 6.56%, COc1ccccc1C(=O)Nc1ccc2c(c1)C(=O)N(C)C[C@@H](OC)[C@@H](C)CN(C)[C@H](C)CO2 -2.27%, CN(C)C(CNC(=O)c1ccc(OCc2cn3ccccc3n2)cc1)c1ccco1 (centres undefined) 0.31%, CC(C)CC#Cc1cnc2c(c1)C(=O)N([C@@H](C)CO)C[C@@H](C)[C@@H](CN(C)C(=O)c1cccnc1)O2 -2.62%, COc1ccc(C(=O)C2CCCN(Cc3cccn3-c3ccccn3)C2)c(C)c1 (centres undefined) 11.3%, C[C@@H]1CCCCO[C@H](CN(C)C(=O)Nc2ccc3c(c2)OCO3)[C@@H](C)CN([C@@H](C)CO)C(=O)c2cc(NC(=O)CCC(F)(F)F)ccc2O1 7.93%, C[C@H](CO)N1C[C@H](C)[C@@H](CN(C)Cc2ccc(Oc3ccccc3)cc2)Oc2ccc(NS(=O)(=O)c3ccc(F)cc3)cc2CC1=O 1.77%

inhibition, active:
Nc1ccc(N=Nc2ccccc2Cl)c(N)n1 31.4%, O=C(CNC(=O)OCc1ccccc1)NC1CCCCNC1=O (centres undefined) 48%, CN(C)CCNC(=O)c1cccc(-c2cnc3c(NC=O)cc(-c4cccc(C(F)(F)F)c4)cn23)c1 37.1%, O=[N+]([O-])c1ccccc1Nc1ccc(O)cc1 28.1%, CC(=O)Nc1cc(-c2ccc(N3CCN(C)CC3)cc2)cn2c(-c3ccc(F)cc3)cnc12 26.2%, CCCC#Cc1ccc([C@H]2[C@H]3CN(C(=O)c4cccnc4)CC(=O)N3[C@H]2CO)cc1 27.2%, Cc1cc2c(cc1C)NC1(C[C@H]3CCC(=O)N4CC[C@@H](C1)[C@@H]34)C(=NC(C)(C)CC(C)(C)C)N2 (some centres undefined) 54.9%, CN(C)c1ccc(Nc2c3c4c(cccc4n(C)c2=O)C(=O)c2ccccc2-3)cc1 64.1%, CCOc1cc(N2CCOCC2)c(OCC)cc1NC(=O)C1=NN(c2cccc(C)c2)C(=O)CC1 31.5%, CC(=O)c1c(N2CCN(c3ccc(F)cc3)CC2)nc(=S)n(-c2ccccc2)c1C 26.4%, COC(=O)c1c(C)oc(C)c1S(=O)(=O)NCc1ccc(Cl)cc1 28.9%, Cc1ccccc1C(=O)Nc1ccc(N2CCCCCC2)cc1 27.9%, COCCNC(=O)C1CCN(C(=O)C2CC(=O)N(c3ccc(C)cc3)C2)CC1 (centres undefined) 50.4%, Cc1ccc(Nc2ccccc2N)cc1 49%
